26 compounds from PubChem BioAssay (Tox21) can be followed below.

A short description of assay [1]: qHTS assay to identify small molecule agonists of the sonic hedgehog signaling (Shh) pathway - cell viability counter screen (AID 1259366). Note: nearly all actives have a fitted effect of over 50% in size. An outline of the steps: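 NIH/3T3-derived 3T3 Gli1-Luc cells (stable Gli1-responsive firefly luciferase reporter) were seeded, rested 4 hr at 37 C/5% CO2, then exposed to compounds in DMSO for 24 hr; viability was read by CellTiter-Fluor fluorescence in the same wells.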

The nature of assay [2]: qHTS assay to identify small molecule antagonists of the sonic hedgehog signaling (Shh) pathway - cell viability counter screen (AID 1259367). Note: nearly all actives have a fitted effect of over 55% in size. In a few lines:
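CellTiter-Fluor signal in conditioned medium-stimulated 3T3 Gli1-Luc cells, 23 hr compound exposure, 37C.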

The nature of assay [3]: qHTS assay to identify small molecule agonists of the sonic hedgehog signaling (Shh) pathway (AID 1259368; calls by dose curve; note: series mostly up to about 92 µM; nearly all actives have a fitted effect of over 15% in size). In a few lines:
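Hedgehog pathway agonism scored by increased firefly luciferase luminescence in 3T3Gli1-Luc cells treated 24 hr at 37 C; detection used a 30 min room-temperature reagent incubation.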

The nature of assay [4]: qHTS assay to identify small molecule antagonists of the sonic hedgehog signaling (Shh) pathway (AID 1259369; calls by dose curve; note: nearly all actives have a fitted effect of over 45% in size). In a few lines: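 NIH/3T3 stable Gli1-Luc clone, 2,000 cells/well, 4hr settle; cpd + conditioned medium 24hr; Luc reagent 30min RT; luminescence.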
Assay [5] concerns the target Estrogen receptor beta (Homo sapiens) (UniProt Q92731). As to the kind of experiment: qHTS assay to identify small molecule agonists of the estrogen receptor beta (ER-beta) signaling pathway (AID 1259377; active = well fitted activation curve with a large enough effect in the signal ratio in the repeat runs, not every such curve was filed as active; the % refers to the signal ratio; note: potency is the fitted concentration of half-maximal effect). An outline of the steps:
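ER-beta-UAS-bla HEK293T (GripTite) cells carrying a UAS-driven beta-lactamase reporter, in medium with 2% charcoal-stripped FBS, were exposed to compounds for 16 hr at 37C; LiveBLAzer B/G FRET substrate was then added and fluorescence read after 2 hours at room temperature.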

The nature of assay [6]: qHTS assay to identify small molecule agonists of the androgen receptor (AR) signaling pathway in the presence of an antagonist - cell viability counter screen (AID 1259379).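 Note: MDA-kb2 human breast cancer cells carrying an MMTV luciferase reporter; series mostly up to about 92 µM; nearly all actives have a fitted effect of over 25% in size.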 In a few lines: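 MDA-kb2 viability measured by CellTiter-Fluor fluorescence in the same wells as the luciferase signal; nilutamide 3.0uM final; 15-point compound titration; 16 hr at 37C.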
The nature of assay [7]: qHTS assay to identify small molecule agonists of the estrogen receptor beta (ER-beta) signaling pathway - cell viability counter screen (AID 1259380). Note: nearly all actives have a fitted effect of over 30% in size. An outline of the steps:
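Measured: luminescence from CellTiter-Glo after 30 min at room temperature, added to wells already read for the LiveBLAzer FRET reporter (2 hr substrate); ER-beta-UAS-bla HEK293T cells had 16 hr compound treatment at 37C, 5% CO2.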

Assay [8] in a line: qHTS assay to identify small molecule antagonists of the estrogen receptor beta (ER-beta) signaling pathway - cell viability counter screen (AID 1259382). Note: series mostly up to about 92 µM; nearly all actives have a fitted effect of over 55% in size. An outline of the steps:
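Readout: luminescence, CellTiter-Glo, same wells as bla assay. System: ER-beta-UAS-bla GripTite HEK293T, 2% charcoal-stripped FBS. Exposure: compounds plus 1nM 17-beta-estradiol, 16 hr, 37C.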

Assay [9] addresses Estrogen receptor beta (Homo sapiens) (UniProt Q92731). As to the kind of experiment: qHTS assay to identify small molecule antagonists of the estrogen receptor beta (ER-beta) signaling pathway (AID 1259378; active = well fitted inhibition curve with a large enough effect in the signal ratio in the repeat runs, not every such curve was filed as active; the % refers to the signal ratio). In a few lines:
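Antagonist mode: compounds added to beta-lactamase reporter HEK293T ER-beta-UAS cells stimulated with E2 (1nM final), 16 hr at 37C. LiveBLAzer B/G FRET substrate, 2 hours room temperature, fluorescence read-out.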

The target in assay [10] is Androgen receptor (Homo sapiens) (UniProt P10275). The experiment in a line: qHTS assay to identify small molecule agonists of the androgen receptor (AR) signaling pathway in the presence of an antagonist (AID 1259381; calls by dose curve; note: nearly all actives have a fitted effect of over 15% in size). An outline of the steps: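 Luminescent ONE-Glo read, 30min at room temperature, follows 16hr compound exposure (15 concentrations) of MDA-kb2 cells at 37C, 0% CO2, with nilutamide added at 3.0uM final.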

A number with no mark means an inactive call. Records with an inconclusive call do not appear. Calls of active or inactive are those of the source. Unless noted, calls come from the whole dose curve; as a rule, active = well fitted curve in the direction sought with a large enough effect in the repeat runs; inconclusive = weak or mixed curves; inactive = no such curve, though single readings can be large; an effect the other way counts as inactive or inconclusive.
% is set by controls: 0 for no effect and ±100 for the full control effect.

Chain of Androgen receptor (Homo sapiens) (P10275 whole entry, looked up): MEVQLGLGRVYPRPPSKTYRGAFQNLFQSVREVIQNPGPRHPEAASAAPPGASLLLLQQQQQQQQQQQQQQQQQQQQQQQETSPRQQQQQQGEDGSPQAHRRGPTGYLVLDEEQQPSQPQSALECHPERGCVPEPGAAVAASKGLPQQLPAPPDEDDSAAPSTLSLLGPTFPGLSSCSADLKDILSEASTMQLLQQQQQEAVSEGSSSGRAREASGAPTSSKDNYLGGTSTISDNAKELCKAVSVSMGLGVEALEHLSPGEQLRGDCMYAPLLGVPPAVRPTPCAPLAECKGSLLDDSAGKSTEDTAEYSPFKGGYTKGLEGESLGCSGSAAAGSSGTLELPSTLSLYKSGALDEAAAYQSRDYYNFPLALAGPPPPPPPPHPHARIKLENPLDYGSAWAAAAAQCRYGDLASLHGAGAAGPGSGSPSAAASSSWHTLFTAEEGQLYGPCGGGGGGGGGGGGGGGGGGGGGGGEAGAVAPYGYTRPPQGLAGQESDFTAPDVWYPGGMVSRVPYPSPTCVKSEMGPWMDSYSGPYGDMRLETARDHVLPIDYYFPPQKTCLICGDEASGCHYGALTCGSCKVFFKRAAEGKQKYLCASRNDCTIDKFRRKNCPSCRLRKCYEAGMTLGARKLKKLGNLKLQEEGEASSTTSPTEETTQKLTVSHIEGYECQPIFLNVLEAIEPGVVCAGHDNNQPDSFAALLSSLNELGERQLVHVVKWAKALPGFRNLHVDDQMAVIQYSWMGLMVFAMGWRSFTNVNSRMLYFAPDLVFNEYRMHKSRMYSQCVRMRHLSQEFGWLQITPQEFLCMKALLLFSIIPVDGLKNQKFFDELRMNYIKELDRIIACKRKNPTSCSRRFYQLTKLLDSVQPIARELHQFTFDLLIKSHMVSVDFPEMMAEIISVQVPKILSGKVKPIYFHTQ
Chain of Estrogen receptor beta (Homo sapiens) (Q92731 whole entry, looked up): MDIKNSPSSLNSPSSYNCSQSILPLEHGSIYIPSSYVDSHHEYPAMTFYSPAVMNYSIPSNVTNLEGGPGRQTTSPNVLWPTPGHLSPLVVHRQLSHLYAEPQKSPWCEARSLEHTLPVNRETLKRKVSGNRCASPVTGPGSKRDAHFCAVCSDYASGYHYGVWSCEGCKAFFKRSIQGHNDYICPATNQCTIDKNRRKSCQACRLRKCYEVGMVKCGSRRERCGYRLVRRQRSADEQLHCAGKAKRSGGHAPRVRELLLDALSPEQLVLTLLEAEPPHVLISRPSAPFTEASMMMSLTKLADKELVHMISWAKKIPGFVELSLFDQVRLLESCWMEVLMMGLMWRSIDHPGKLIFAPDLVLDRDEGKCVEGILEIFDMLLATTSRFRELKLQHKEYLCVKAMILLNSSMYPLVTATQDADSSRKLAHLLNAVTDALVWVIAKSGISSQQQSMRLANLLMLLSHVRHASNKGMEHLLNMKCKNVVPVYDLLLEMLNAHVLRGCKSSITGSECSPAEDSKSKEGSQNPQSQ

Turning to `CC(=O)OCC(=O)[C@@]1(O)CC[C@H]2[C@@H]3CCC4=CC(=O)C=C[C@]4(C)[C@H]3[C@@H](O)C[C@@]21C`, the call in assay [1], in assay [2], in assay [3], in assay [6] and in assay [8] was inactive. In addition, the Potency entry in assay [4], in assay [5] and in assay [7] was “inactive” in each case.
`Cc1cc(N)no1`: the compound was classed as inactive in assay [1], in [2], in assay [3], in assay [9], in assay [6] and in assay [8]. In addition, the Potency result in assay [4], in assay [5] and in [7] was “inactive” throughout.
As to `NCC1CCC(C(=O)Oc2ccc(CCC(=O)O)cc2)CC1` (stereo not given), the compound was classed as inactive in [1], in assay [2], in [3], in [9], in assay [6] and in [8]. Also, the Potency entry in assay [4], in [5] and in assay [7] was “inactive” throughout.
Turning to `COc1cc2nc(N3CCN(C(=O)C4CCCO4)CC3)nc(N)c2cc1OC` (stereo not given), the compound was classed as inactive in [1], in assay [2], in assay [3], in assay [9], in [6] and in assay [8]. In addition, the Potency entry in assay [4] and in assay [5] was “inactive” each time.
Turning to `CCCCCCCCCCCBr`, the result in [1], in assay [2], in [3], in [9], in assay [6] and in assay [8] was inactive. Further, the Potency result in assay [4], in assay [5] and in [7] was “inactive” in each case.
Regarding `CC/C=C\CCCCCCCCCCOC(C)=O`, the compound was classed as inactive in [1], in [2], in [3], in assay [9], in assay [6] and in [8]. For the same compound, the Potency result in [4], in assay [5] and in assay [7] was “inactive” in each case.
Consider `CCC(C)SSC(C)CC` (stereo not given), for which the compound was called inactive in assay [1], in assay [2], in [3], in assay [9], in [6] and in [8]. For the same compound, the Potency entry in assay [4] and in [5] was “inactive” in each case.
As for `O=CN1CCCCC1`, the outcome in assay [1], in assay [2], in [3], in assay [9], in assay [6] and in [8] was inactive. Further, the Potency result in assay [4], in assay [5] and in assay [7] was “inactive” in each case.
For `CCC(C)(C)C`, the call in assay [1], in [2], in assay [3], in [9] and in assay [8] was inactive. The Potency entry in assay [4], in assay [5] and in assay [7] was “inactive” each time.
Turning to `O=C(O)Cc1c(Cl)ccc(Cl)c1Cl`, the result in [1], in [2], in assay [3], in assay [9], in assay [6] and in [8] was inactive. In addition, the Potency result in [4] and in [5] was “inactive” each time.
On to `CCc1ccc(CC)cc1`, for which the compound was called inactive in assay [1], in [2], in assay [3], in assay [9], in assay [6] and in [8]. The Potency entry in assay [4] and in assay [5] was “inactive” throughout.
For `CC(C)(C)c1ccc(N)cc1`, the compound was called inactive in assay [1], in [2], in [3], in assay [9], in assay [6] and in assay [8]. Also, the Potency entry in [4] and in assay [5] was “inactive” each time.
In the case of `O=S(=O)(O)c1ccc(Cl)cc1`, the outcome in assay [1], in assay [2], in assay [3], in assay [9], in assay [6] and in assay [8] was inactive. For the same compound, the Potency entry in assay [4] and in assay [5] was “inactive” throughout.
Consider `O=Cc1ccccc1S(=O)(=O)O`, for which the call in assay [1], in [2], in assay [3], in assay [9], in assay [6] and in assay [8] was inactive. In addition, the Potency result in [4], in [5] and in [7] was “inactive” throughout.
On to `CC/C=C/CCCCCCCCCCOC(C)=O`, for which the outcome in assay [1], in assay [2], in [3], in [9], in [6] and in assay [8] was inactive. Besides, the Potency entry in assay [4], in assay [5] and in assay [7] was “inactive” throughout.
Take `C/C=C(\C)C(=O)OC/C=C(\C)CCC=C(C)C`: the call in assay [1], in [2], in assay [3], in [9], in assay [6] and in assay [8] was inactive. Also, the Potency result in assay [4] and in assay [5] was “inactive” throughout.
As to `C=CC(=O)OCC[N+](C)(C)C`, the outcome in [1], in [2], in assay [3], in assay [9], in [6] and in [8] was inactive. Besides, the Potency result in assay [4], in assay [5] and in assay [7] was “inactive” throughout.
Regarding `CC(=O)O[C@@H]1CC2C3CCc4cc(OC(=O)c5ccccc5)ccc4C3CCC2(C)[C@H]1OC(C)=O` (stereo not given in full), the result in assay [1], in [2], in assay [3], in assay [6], in [10] and in assay [8] was inactive. Moreover, the Potency entry in assay [4] was “inactive”. Also, in [5], the Potency was 13.3 nM (active).
On to `C=CCCCCCCCCCCCCCC`, for which the viability change, negative = cytotoxic in [1] was -2.14% [at 19 µM]; in assay [2] it was -0.0329% [at 19 µM]. In addition, the activity change in assay [3] was -0.591% [at 18.9 µM]. In addition, the activity change, negative = inhibition in [4] is 8.65% [at 19 µM]. Further, in assay [5], the activation is 1.28% [at 19 µM]. The activity, negative = inhibition in [9] is 2.19% [at 19 µM]. Moreover, the activity change, negative = cytotoxicity is -2.34% [at 19 µM] in assay [6] and -6.85% [at 19 µM] in assay [8].
`CCCCCC(CC)OC(=O)CCCOc1ccc(Cl)cc1Cl` (stereo not given): the outcome in assay [1], in [2], in assay [3], in assay [9], in [6] and in assay [8] was inactive. The Potency entry in [4], in assay [5] and in assay [7] was “inactive” each time.
In the case of `CC(=O)c1ccc(O)c(C(N)=O)c1`, the outcome in [1], in assay [2], in assay [3], in assay [9], in assay [6] and in [10] was inactive. The result in assay [8] was inactive. Besides, the Potency result in [4] and in assay [5] was “inactive” in each case.
`CCCCCCCCC1CO1` (stereo not given): the outcome in [1], in [2], in [3], in [9], in [6] and in [10] was inactive. Besides, the compound was classed as inactive in assay [8]. Moreover, the Potency result in [4] and in assay [5] was “inactive” in each case.
Regarding `CCN1CCN(C(=O)N[C@@H](C(=O)N[C@@H]2C(=O)N3[C@@H]2SC(C)(C)[C@H]3C(=O)O)c2ccccc2)C(=O)C1=O`, the result in [1], in assay [2], in assay [3], in assay [9], in [6] and in [8] was inactive. Further, the Potency entry in assay [4] and in assay [5] was “inactive” in each case.
Consider `CCOCCOCCOC(C)=O`, for which the outcome in assay [1], in [2], in assay [3], in assay [6] and in [8] was inactive. Further, the Potency entry in assay [4], in assay [5] and in assay [7] was “inactive” each time.
In the case of `CC(C)OCCO`, the outcome in assay [1], in assay [2], in [3], in assay [9], in assay [6] and in [8] was inactive. The Potency result in assay [4] and in assay [5] was “inactive” throughout.
In the case of `CCC(C)c1nccnc1OC` (stereo not given), the call in assay [1], in assay [2], in assay [3], in assay [9], in assay [6] and in assay [8] was inactive. The Potency result in [4], in assay [5] and in [7] was “inactive” in each case.
